Experiment in all cases: PBM binding z-score (relative to random genomic background probes); higher = stronger binding; sequences stand for … in GC…GCGATTGACAGCGTAGAATGAAGG
Experiment [1] relates to RARb homodimer (NR concentration 270 nM). In outline:
(§1)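 Regression normalization was applied to scanned fluorescence from custom Agilent 4×180K protein-binding microarrays. Before scanning, arrays were incubated 1 h with ligand-free nuclear receptor dimers, and binding was detected with antibodies against each partner (one per run). Binding z-scores use the random background probes as reference.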

Experiment [2] concerns RARg:RXRa (NR concentration 270 nM, RXRa partner concentration 90 nM). In outline: as §1
The subject of experiment [3] is RARg homodimer (NR concentration 270 nM). The procedure, abridged:
as §1

Experiment [4] concerns RXRa DBDmut IVT, anti-RXR (DBD mutation: RXRa K156A/R161A, NR concentration 90 nM). The procedure, abridged:
as §1

In experiment [5] the test system is RXRa homodimer (NR concentration 180 nM). The procedure, abridged: as §1
Experiment [6] deals with THRa:RXRa (NR concentration 90 nM, RXRa partner concentration 90 nM). The procedure, abridged: as §1
Experiment [7] concerns THRa homodimer (NR concentration 90 nM). In outline:
as §1

Experiment [8] deals with VDR:RXRa (NR concentration 270 nM, RXRa partner concentration 90 nM). In outline:
as §1

Experiment [9] concerns VDR homodimer (NR concentration 270 nM). In outline: as §1

Here are results for 16 sequences from the supplement of paper PMC6555819.

For the sequence GCTGCTAGGTCAGGTTGGTCACCTAACGGGTACG, the PBM binding z-score in [1] was 2.81; in [2] it was 2.67; in [3] it was 3.43; in experiment [4] it was 0.0556; in [5], 1.44; in experiment [6], 2.17. Besides, the PBM binding z-score in experiment [7] worked out at 1.04; in [8], 0.967; in [9] it was 0.477.

Consider AGTCAAAGTTCATCTAGTTAACGTAAGATATGCT, for which the PBM binding z-score in [1] was 3.73; in [2], 5.37; in experiment [3], 5.78; in [4], 4.8; in [5] it was 4.19; in [6], 2.13. Further, the PBM binding z-score in [7] was -0.607; in experiment [8], 4.86; in experiment [9], 5.21.

For the sequence TCTTGTAGATCAAGCACGTTAAGAAAGCCTGAGT, the PBM binding z-score was -0.605 in experiment [1]; -0.0676 in experiment [2]; -0.183 in [3]; 0.721 in experiment [4]; 0.234 in experiment [5]; -0.341 in experiment [6]. Moreover, the PBM binding z-score in experiment [7] was -0.599; in experiment [8] it was 0.187; in experiment [9], -0.125.

GGAACGAGGGAAAAGTTGATAGCATCTGTCGACG: the PBM binding z-score was -0.745 in experiment [1]; -0.112 in experiment [2]; 0.0748 in experiment [3]; -0.319 in experiment [4]; -0.0103 in experiment [5]; -0.553 in experiment [6]. The results for the PBM binding z-score in experiment [7], in experiment [8] and in experiment [9] were -1.15, -0.649 and -0.433, respectively.

In the case of TCTCGTAGATCAGCAGGTTAAGAAAGCTGGCCAA, the PBM binding z-score in [1] is -0.209; in experiment [2] it was -0.0899; in experiment [3] it was -0.67; in [4], 0.451; in [5], 0.405; in [6] it was 0.0434. Moreover, the PBM binding z-score in experiment [7] is -0.546; in experiment [8], 0.21; in [9], -0.597.

For ATCGAAAGGTCGAGGTGAGTAGAGAGAAAGGGAA, the PBM binding z-score in [1] stood at 2.81; in experiment [2], 4.37; in experiment [3] it was 4.69; in experiment [4], 0.806; in experiment [5] it was 4.41; in [6] it was 2.62. Moreover, the PBM binding z-score in experiment [7] turned out to be 0.626; in experiment [8], 2.27; in experiment [9] it was 0.405.

Turning to TCTTGCAGATCAAGCAGGTTAAGAAAGCCTGAGT, the PBM binding z-score in experiment [1] was -0.292; in experiment [2], -0.332; in experiment [3], -0.629; in experiment [4], 0.253; in [5], -0.0969; in experiment [6], 0.0949. Moreover, the PBM binding z-score in experiment [7] is -0.484; in experiment [8], 0.157; in experiment [9], -0.141.

In the case of AGAATGAGGTTATGAAGATCAGGGAATTGCGGTC, the PBM binding z-score in experiment [1] amounted to 1.07; in experiment [2] it was 1.45; in experiment [3], 1.06; in [4], 1.05; in experiment [5], 2.45; in [6], 2.35. For the same sequence, the PBM binding z-score in experiment [7] amounted to 0.96; in [8] it was 1.44; in [9], 0.716.

Consider CGAACTAGGTCATCCAGGACAGTCAATACATTGA, for which the PBM binding z-score is 3.04 in experiment [1]; 4.11 in [2]; 5.21 in experiment [3]; 2.72 in [4]; 3.39 in experiment [5]; 3.81 in [6]. The PBM binding z-score in [7] worked out at 2.01; in [8], 4.83; in experiment [9] it was 2.52.

Regarding CAAACTAGGTCACGAAAGGTCATAGTCGAATGAC, the PBM binding z-score in experiment [1] is 5.66; in experiment [2] it was 7.6; in [3] it was 8.4; in experiment [4] it was 2.64; in [5], 8.01; in experiment [6] it was 5.09. The PBM binding z-score in [7] is 2.8; in [8], 6.92; in [9] it was 3.75.

Regarding CCTAGTTGTTCAAGGTCACACACGCTATAGGTAC, the PBM binding z-score in [1] amounted to 4.25; in experiment [2], 4.69; in experiment [3], 4.87; in experiment [4], 2.65; in experiment [5], 4.92; in experiment [6], 4.3. Further, the PBM binding z-score in experiment [7] was determined as 4.9; in [8], 4.49; in experiment [9] it was 4.98.

On to GCTTGTAGATCAAGGTTAAGCAAGACTAAGCTAA, for which the PBM binding z-score is 0.306 in experiment [1]; 0.623 in experiment [2]; 0.359 in [3]; -0.0459 in experiment [4]; 0.912 in [5]; 1.67 in experiment [6]. Moreover, the PBM binding z-score in experiment [7] was -0.236; in experiment [8], 0.0624; in experiment [9], -0.472.

In the case of ATACCAAGGTGATCGAGAGGTCGTTGATACTAAC, the PBM binding z-score in [1] came out at 1.77; in [2] it was 2.91; in [3], 1.06; in [4], 0.829; in experiment [5], 1.71; in experiment [6] it was 2.59. Also, the PBM binding z-score in experiment [7] came out at 0.902; in experiment [8], 3.02; in experiment [9], 1.98.

In the case of GCTTGTAGATCAAGGTTAAGTAAGACTAAGCTAA, the PBM binding z-score in [1] is 0.397; in [2], 0.425; in experiment [3] it was 0.177; in experiment [4] it was 0.147; in experiment [5] it was 0.706; in experiment [6], 2.36. For the same sequence, the PBM binding z-score in [7] is -0.276; in [8], 0.257; in experiment [9] it was -0.509.

On to TCGAGTAGGTTACGAATGGGGCATTCAGCTTTCT, for which the PBM binding z-score was 0.29 in experiment [1]; 0.904 in [2]; 0.405 in [3]; 0.441 in [4]; 0.67 in experiment [5]; -0.0841 in experiment [6]. In addition, the results for the PBM binding z-score in experiment [7], in [8] and in [9] were -1.13, -0.137 and -0.811, respectively.

For CCGACTGGGGCTGAAAGGTTACCATACCATCCGG, the PBM binding z-score in experiment [1] was 1.92; in [2], 1.33; in [3] it was 0.724; in [4] it was -0.859; in [5] it was 1.75; in experiment [6] it was 0.974. Also, the PBM binding z-score is -0.189 in experiment [7], 0.343 in [8] and -0.252 in experiment [9].
